# Screening results as filed in PubChem.
# CYP2C19 activ: human CYP2C19 activators, primary screen, biochemical, luminescence. 96,000 tested, under 10 active. AID 1025, 2008. activation factor at 5 µM. recombinant CYP2C19, luciferin-H EGE luminescence; stronger effect = higher value; 0 = fully inhibited enzyme, 1 = untreated enzyme. Cytochrome P450 2C19 (Homo sapiens), P33261;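 active = activation factor of at least 2 at 5 µM in the primary screen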;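 also: 0 = wells with 2.5 mM tranylcypromine and 1 = vehicle-only wells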
# CYP2C19 inhib: blockers of cytochrome P450 2C19 activity – biochemical, luminescence, ADME assay, primary screen; inhibition, % at 5 µM; CYP2C19 Supersomes, luciferin-H EGE luminescence, 30 min; 96,000 compounds, 21% hits;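 active = CYP2C19 inhibition above a set limit at 5 µM in the primary screen, cut at about 50% in these data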;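 also: plate controls were negative control wells for no effect and 2.5 mM tranylcypromine positive control for full effect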
# PostGolgi yeast: phenotypic screen on post-Golgi transport, primary screen | post-Golgi transport phenotypic cell assay | inhibition, % at 10 µM | 98,000 compounds, 0.9% hits | AID 739, 2007;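 also: yeast cells grown in 1536-well plates; yeast grown about 18 h at 30C before absorbance read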
# PostGolgi ctrl: growth inhibition of yeast control strain, primary screen, counter-screen for post-Golgi transport modulator project | AID 738, 2007 | efflux-deficient yeast background strain, growth absorbance A615, 16 h | 98,000 compounds, 5% hits | inhibition, % at 10 µM
# CYP2C9 inh: blockers of cytochrome P450 2C9 activity – biochemical, luminescence, ADME assay, primary screen; CYP2C9 Supersomes, luciferin-H conversion; inhibition, % at 5 µM; 96,000 compounds, 20% hits; AID 777, 2007;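 active = blocking of liver enzyme CYP2C9 beyond about 50% at 5 µM, limit read from the data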
# Target sequence (P11712 whole entry, looked up): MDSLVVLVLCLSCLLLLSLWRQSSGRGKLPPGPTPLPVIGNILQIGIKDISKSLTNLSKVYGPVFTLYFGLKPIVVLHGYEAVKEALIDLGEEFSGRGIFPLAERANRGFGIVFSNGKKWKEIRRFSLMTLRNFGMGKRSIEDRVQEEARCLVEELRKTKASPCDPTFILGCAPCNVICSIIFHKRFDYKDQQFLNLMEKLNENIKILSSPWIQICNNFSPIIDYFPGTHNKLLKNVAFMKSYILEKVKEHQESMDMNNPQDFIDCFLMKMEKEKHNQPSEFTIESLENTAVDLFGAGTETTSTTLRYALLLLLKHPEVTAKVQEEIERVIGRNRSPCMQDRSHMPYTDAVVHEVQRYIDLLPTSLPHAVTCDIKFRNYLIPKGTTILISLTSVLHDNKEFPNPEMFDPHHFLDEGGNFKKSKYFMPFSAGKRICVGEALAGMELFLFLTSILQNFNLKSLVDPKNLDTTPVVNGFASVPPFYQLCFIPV
# CYP2C9 act: human CYP2C9 activators, primary screen, biochemical, luminescence; 96,000 compounds, 1.4% hits; recombinant CYP2C9, luciferin-H conversion; stronger effect = higher value; factor 1 = untreated enzyme, 0 = blocked; AID 1024, 2008; Cytochrome P450 2C9 (Homo sapiens), P11712; activation factor at 5 µM;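 active = activation factor of 2 or more for CYP2C9 at a 5 µM dose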;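 also: 0 = sulfaphenazole-blocked wells and 1 = vehicle-only wells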
# An asterisk follows results filed as active; . = not tested or not shown. Shown are actives, neighbours in structure and some others; about 32% of the full set was active somewhere. Rule as the data show it, unless noted: active = inhibition above about 30%; inactive = the rest.
SMILES,CYP2C19 activ,CYP2C19 inhib,PostGolgi yeast,PostGolgi ctrl,CYP2C9 inh,CYP2C9 act
O=C(CSc1nnc(-c2ccncc2)n1Cc1ccco1)Nc1nc(-c2ccccc2)cs1,0.9,13,-2,1,38,0.6
Cc1ccnc(SCC(=O)Nc2c(C)n(C)n(-c3ccccc3)c2=O)n1,1.2,-16,-1,11,-21,1.2
Cn1c(=O)[nH]c(=O)c2c1nc(CN1CCN(c3cccc(Cl)c3)CC1)n2Cc1ccccc1Cl,1,2,8,51*,73*,0.3
COc1ccc(NC(=O)c2ccc(C(=O)c3cc(OC)ccc3OC)cc2)cc1,1,0,0,2,11,0.9
Cc1nn(-c2ccc(Cl)cc2)c2[nH]c(=O)c(CNCc3ccc4c(c3)OCO4)cc12,0.4,65*,11,11,56*,0.4
Cc1nnc(SCC(=O)Nc2sc3c(c2C#N)CCCCC3)n1N,1,1,-12,0,3,1
c1cncc(Nc2nc(-c3ccncc3)cs2)c1,0.5,51*,2,14,52*,0.5
Cc1ccc(S(=O)(=O)N2CCCC2C(=O)NC2=NCCS2)cc1 (configuration not stated),0.7,25,-3,4,-18,1.2
Nc1nnc(SCc2ccc(F)cc2)s1,0.3,70*,1,6,33,0.7
COc1cc(C2Nc3cc(Cl)c(S(N)(=O)=O)cc3S(=O)(=O)N2)ccc1OCc1ccccc1 (configuration not stated),0.3,66*,1,4,70*,0.3
COc1ccc(S(=O)(=O)n2nc(OC(=O)c3ccccc3Br)cc2N)cc1,0.6,45,-2,7,93*,0.1
Cc1ccc(-n2c(SCc3cc(=O)n4ccsc4n3)nnc2-c2cccnc2)c(C)c1,0.9,12,1,9,35,0.7
COc1ccccc1N/C(N)=N/c1nc(CSc2ccc(C)cc2)cc(=O)[nH]1,0.4,61*,6,6,61*,0.4
COC(=O)C1CSC(C(=O)OC)N1C(=O)CN1CC(C)OC(C)C1 (configuration not stated),1,-1,24,-1,-13,1.1
Oc1ccccc1C(=S)N1CCCCC1,0.2,78*,2,-7,18,0.8
Cn1c(=O)[nH]c(=O)c2c1nc(SCCN1CCOCC1)n2Cc1ccccc1,1.1,-9,2,6,2,1
COc1ccc2nc(NC(=O)CCc3nc(-c4ccccc4F)no3)sc2c1,0.7,27,-4,4,48,0.5
Cc1n[nH]c(C)c1S(=O)(=O)N(CC(=O)NC1CCCC1)c1ccc(C(C)C)cc1,0.4,61*,-5,4,75*,0.3
N#Cc1ccccc1N=C1CCCN1Cc1ccccc1,0.2,85*,3,6,22,0.8
N#Cc1ccccc1Sc1ccccc1C(=O)Nc1ccccc1,0.5,52*,6,17,50,0.5
CCOCCCNC(=O)C(c1ccc(Cl)cc1)N1CCN(c2ccccc2)CC1 (configuration not stated),0.5,51*,5,31*,18,0.8
Cc1ccc(/C=N/n2c(C)n[nH]c2=S)o1,0.9,8,6,-1,-15,1.1
O=C(N/N=C/c1ccc(OCCCF)cc1)c1cc(OCC(F)(F)F)ccc1OCC(F)(F)F,0.6,37,0,-4,31,0.7
N#CCCN1CCN(C(=S)c2ccc(-c3cccc(Cl)c3)o2)CC1,0.1,93*,-4,17,32,0.7
COc1ccc(-n2c(-c3ccccc3)cc3c2CCCC3=O)cc1,0.2,76*,10,68*,26,0.7
SMILES,CYP2C19 activ,CYP2C19 inhib,PostGolgi yeast,PostGolgi ctrl,CYP2C9 inh,CYP2C9 act
COC(=O)CSCC(=O)Nc1cc2c(cc1C(C)=O)OCO2,0.9,11,4,0,2,1
O=S(=O)(c1ccc2c(c1)OCCO2)N1CCC(n2nnc3cc(F)ccc32)CC1,.,.,-1,21,.,.
COc1ccc(C(=O)Nc2ccccc2C(=O)NCCCn2ccnc2)cc1,0.2,85*,-3,-2,100*,0
CC1(C)CC(=O)C2=C(C1)N(c1ccc(F)cc1)C(=O)CC2c1ccccc1 (configuration not stated),0.2,76*,4,-1,28,0.7
COc1ccc(-c2nc(C#N)c(N3CC(C)OC(C)C3)o2)cc1OC (configuration not stated),.,.,7,13,.,.
CCOC(=O)CCSc1nc(-c2ccc3c(c2)OCO3)cc(C(F)(F)F)c1C#N,1,-2,2,8,4,1
CCCCOC(=O)C(C#N)c1nc2ccccc2nc1N1CCN(Cc2ccc3c(c2)OCO3)CC1 (configuration not stated),0.3,65*,4,22,92*,0.1
Cc1ccc(C)n1Cc1ccc(C(=O)O)cc1,1,-3,2,-3,5,0.9
N#Cc1c(N2CCN(C(=O)c3ccco3)CC2)nc(-c2ccccc2)c2c1CCCC2,0.1,88*,52*,23,86*,0.1
Cc1ccc(NC(=O)CSc2nnc(CCNC(=O)OC(C)(C)C)o2)c(C)c1,0.9,11,-2,35*,41,0.6
COCc1cc(Sc2c(Cl)cccc2Cl)nc(-c2ccccc2)n1,1,0,-5,14,18,0.8
COc1ccc(S(=O)(=O)N(Cc2nc3ccccc3c(=O)[nH]2)C2CCCC2)cc1,0.2,85*,-11,8,94*,0.1
Cc1cc(C)cc(Oc2ccccc2/C=N\O)c1,0.7,25,25,13,-159,2.6*
O=C(CN1CCC(n2nnc3cc(C(F)(F)F)ccc32)CC1)Nc1ccc2c(c1)OCCO2,0.2,82*,-8,5,87*,0.1
CCCC(=O)C1=C(O)C(C(=O)OC)C(C)(C)CC1=Nc1ccccc1 (configuration not stated),0.1,87*,1,19,82*,0.2
O=[N+]([O-])c1ccc(Sc2n[nH]c(-c3ccc(Cl)cc3Cl)n2)nc1,0.9,14,-3,16,9,0.9
